The values that follow come from PubChem BioAssay (EPA / NIEHS).

Calls of active or inactive are those of the source. The calls were made as follows: active = hit-call score of the fitted dose curve at least 0.9, where 1 is the maximum; inactive = score below 0.9.

The assay in a line: ATG_FoxO_CIS: Attagene CIS-FACTORIAL HepG2 Assay for human Forkhead box O (FoxO) (AID 2282943). To be noted: HepG2 Attagene cis-reporter, FoxO element, mRNA; actives raise or lower the signal. As for the experimental part:
ATG_CIS is a cell-based, multiplexed-readout assay that uses HepG2, a human liver cell line, with measurements taken at 24 hours after chemical dosing in a 24-well plate.ATG_FoxO_CIS is one of 52 assay component(s) measured or calculated from the ATG_CIS assay. It is designed to make measurements of mRNA induction, a form of inducible reporter, as detected with fluorescence intensity signals by Reverse transcription polymerase chain reaction (RT-PCR) and Capillary electrophoresis technology.Data from the assay component ATG_FoxO_CIS was analyzed into 1 assay endpoint. This assay endpoint, ATG_FoxO_CIS, was analyzed with bidirectional fitting relative to DMSO as the negative control and baseline of activity. Using a type of inducible reporter, measures of mRNA for gain or loss-of-signal activity can be used to understand the reporter gene at the transcription factor-level as they relate to the gene FOXO1 and FOXO3. Furthermore, this assay endpoint can be referred to as a primary readout, because this assay has produced multiple assay endpoints where this one serves a reporter gene function. To generalize the intended target to other relatable targets, this assay endpoint is annotated to the dna binding intended target family, where the subfamily is forkhead box protein.
Human liver HepG2 cells are transiently transfected with multiple reporter transcription units (MRTUs) in 6-well plates using FuGene 6 reagent (Roche; 3 ml FuGene/1 mg DNA). The MRTU constructs are regulated by a cis-regulating element (promoter). […] A major difference between the CIS and TRANS system is that in CIS activities of endogenous TFs are measured, whereas the TRANS assay evaluates changes in activities of exogenous, chimeric NR-Gal4 proteins. […] At the end of 24 hour incubation, total RNA was isolated using TriZol reagent (Invitrogen). The isolated RNA is then reverse-transcribed using oligo(dT) primer and Mo-MLV reverse transcriptase (Invitrogen) with DNAse I (Ambion) treatment for 30 min. The one-tenth of the produced cDNA was amplified by PCR using Taq DNA polymerase (Invitrogen) and two reporter sequence-specific primers. The PCR products were fluorescently labeled by primer extension with 6-arboxyfluorescein (6-FAM) 5'-labeled reporter sequence-specific primer (2 min at 95 C, 20 s at 68 C and 10 min at 72 C) and these products were digested with 5U of HpaI (New England Biolabs) for 2h at 37 C. The fragments were purified using Qiaquick PCR columns (Qiagen), analyzed on an ABI 3130xL genetic analyzer (Applied Biosystems) with peak positions identified by using a set of X-rhodamine (ROX)-labeled MapMarker1000 molecular weight standards (BioVentures). The raw capillary electrophoresis data was processed using Attagraph software (Attagene).
With `CCN(N=O)C(N)=O`, the molecule was called inactive. Still for that read-out and setting: the same measure for `CCOC(=O)Cc1ccccc1`: “inactive”. Broadly, the AC50 is the midpoint of the concentration-response curve, whichever way the signal moves. Regarding `Cc1cc(C(C)(C)c2ccc(O)c(C)c2)ccc1O`, the AC50 is 72.8 µM (active). Same read-out and setting: the same measure for `CC(C)N(C(=O)CCl)c1ccccc1`: 33.4 µM (active).

With `CCCCOC(C)=O`, the molecule was classed as inactive.

With `Cc1cccc(OP(=O)(Oc2cccc(C)c2)Oc2cccc(C)c2)c1`, the call was inactive. Same read-out and setting: the same measure for `CN(C)[C@@H]1C(=O)C(C(N)=O)=C(O)[C@@]2(O)C(=O)C3=C(O)c4c(O)ccc(Cl)c4[C@@](C)(O)[C@H]3C[C@@H]12`: “inactive”. For `O=C(O)COc1ccc(Cl)cc1`, the molecule was classed as inactive.

In the case of `NC(=O)CCl`, the molecule was called inactive.

Regarding `Cc1ccc(CCl)cc1`, the molecule was called inactive. On the same count and under the same terms, in the case of `O=C(O)c1cc(I)cc(I)c1I` it was “inactive”. Regarding `CCCCCCCCCCCCN(C)C`, the AC50 was 58.7 µM (active).

With `Fc1cccc(Cl)c1CCl`, the molecule was called inactive. Same read-out and setting: the same measure for `O=c1nc(O)n(Cl)c(=O)n1Cl`: “inactive”; for `Cc1cccc(C)c1NC(=O)CN1CCCC1=O`: “inactive”.

With `CC(C)(COCC1CO1)COCC1CO1` (stereo not given), the outcome was inactive. The same measure, in the same setting: the same measure for `BrCc1ccc(Br)cc1`: “inactive”; for `CC1(C)COP(Oc2ccccc2)OC1`: “inactive”. With `O=NN1CCCCCC1`, the result was inactive. `COc1nn(C(=O)NS(=O)(=O)c2ccccc2OC(F)(F)F)c(=O)n1C`: the call was inactive. As to `C=CC(=O)OCC(COC(=O)C=C)(COC(=O)C=C)COC(=O)C=C`, the AC50 is 8.71 µM (active).

On to `C#CCOC(=O)/C=C(C)/C=C/CC(C)CCCC(C)C` (stereo not given), for which the outcome was inactive. On the same count and under the same terms, the same measure for `C#CCO`: “inactive”. On to `CCC[CH2][Sn]([Cl])([Cl])[CH2]CCC`, for which the AC50 is 0.66 µM (active). In the case of `BrCC(Br)c1ccccc1` (stereo not given), the call was inactive.

For the molecule `C=CCCl`, the outcome was inactive. The same measure, in the same setting: in the case of `N#Cc1cccnc1` it was “inactive”; in that of `CCC(C)(C#N)N=NC(C)(C#N)CC` (stereo not given), “inactive”. Still for that read-out and setting: the same measure for `Cc1cc(Cl)ccc1OCCCC(=O)O`: “inactive”. Same read-out and setting: the same measure for `O=[N+]([O-])c1cccc2ccccc12`: “inactive”; for `O=C(Cl)OCCOCCOC(=O)Cl`: “inactive”; for `Nc1c(Oc2ccccc2)cc(O)c2c1C(=O)c1ccccc1C2=O`: “inactive”.

For the molecule `CCOP(=S)(OCC)OP(=S)(OCC)OCC`, the molecule was classed as inactive. The same measure, in the same setting: the same measure for `C=CCN=C=S`: “inactive”. Regarding `CN(C)c1ccc(N=O)cc1`, the call was inactive. On to `O=C1c2ccccc2C(=O)C1C(=O)C(c1ccccc1)c1ccc(Cl)cc1` (stereo not given), for which the AC50 is 54.6 µM (active). Take `CN(CCCC(O)c1cccnc1)N=O` (stereo not given): the molecule was classed as inactive. For `c1ccc2c(c1)Oc1ccccc1O2`, the molecule was classed as inactive. Take `Oc1cccc(-c2ccccc2)c1`: the call was inactive. On the same count and under the same terms, in the case of `CCCCOC(=O)COC(=O)c1ccccc1C(=O)OCCCC` it was “inactive”.
